Results taken from PubChem BioAssay.
Several values for one entry are separate records, joined by “and”; a condition that tells them apart may be missing. Equal values may be shown once. Unmarked numbers belong to inactive results.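 How the source made its calls: active means GFP response above 150% of the DMSO level; inconclusive means fewer than 70 events counted for a yeast strain; inactive means the rest.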

Test: AGP1-GFP expression modulators, hit retest, confirmation, cell-based, flow cytometry, S. cerevisiae, cherry picks (AID 2273);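 further: median GFP channel fluorescence over the whole cell population gate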
Conditions: S. cerevisiae AGP1-GFP strain, 3 h, at 10 µM

| Structure (SMILES) | GFP response, % of DMSO |
| --- | --- |
| CN(C)CCCN1c2ccccc2Sc2ccc(Cl)cc21 | 94.3% |
| O=c1cnn([C@@H]2O[C@H](CO)[C@@H](O)[C@H]2O)c(=O)[nH]1 | 89.9% |
| NS(=O)(=O)c1cc2c(cc1C(F)(F)F)NC(Cc1ccccc1)NS2(=O)=O (stereo not given) | 101% |
| O=[N+]([O-])c1ccc(O)c2ncccc12 | 128% |
| CS(=O)(=O)Nc1cccc(C(=O)CC2(O)C(=O)Nc3ccc(Br)cc32)c1 (stereo not given) | 101% |
| C[C@]12CCC(=O)C=C1CC[C@@H]1[C@@H]2[C@@H](O)C[C@@]2(C)[C@H]1CC[C@]2(O)C(=O)COC(=O)CCC(=O)O | 98.9% and 99.3% |
| C[C@]12CCC(=O)C=C1CC[C@@H]1[C@@H]2[C@@H](O)C[C@@]2(C)[C@H]1CC[C@]2(O)C(=O)CO | 99.2% |
| CC(=O)OCC(=O)[C@H]1CC[C@H]2[C@@H]3CCC4=CC(=O)CC[C@]4(C)[C@H]3CC[C@]12C | 95.2% |
| C[C@]12CCC(=O)C=C1[C@H](O)C[C@@H]1[C@@H]2[C@@H](O)C[C@@]2(C)[C@H]1CC[C@]2(O)C(=O)CO | 98.9% |
| COc1ccc(C(=O)NCC2OCCc3ccccc32)cc1 (stereo not given) | 91.3% |
| CC(=O)c1ccc(CCCCCCCCCC(=O)O)s1 | 95.2% |
| C#C[C@]1(O)CC[C@H]2[C@@H]3CCC4=CC(=O)CC[C@@H]4[C@H]3CC[C@@]21CC | 95.7% |
| CC(=O)[C@@]1(O)CC[C@H]2[C@@H]3CCC4=CC(=O)CC[C@]4(C)[C@H]3[C@@H](O)C[C@@]21C | 103% |
| O=C(O)Cc1ccc(-c2ccccc2)cc1 | 100% |
| OC(CCN1CCCCC1)(c1ccccc1)c1ccccc1 | 96.3% |
| CC(=O)OCC(=O)[C@@]1(O)CC[C@H]2[C@@H]3CCC4=CC(=O)CC[C@]4(C)[C@H]3[C@@H](O)C[C@@]21C | 97% |
| COc1ccc(C2=CC(=O)C=CC2=O)cc1 | 100% |
| Cn1c(=O)c(C(=O)NCCO)c(O)c2ccccc21 | 98.3% |
| CN1CCN2c3ccccc3Cc3ccccc3C2C1 (stereo not given) | 97.6% |
| CNCCC(Oc1ccc(C(F)(F)F)cc1)c1ccccc1 (stereo not given) | 97.4% |
